# Results: PubChem BioAssay (NCATS)
# Values joined by “and” are separate entries in the source; they are usually repeats but may differ in a detail not shown here. Equal entries are not always repeated. Inconclusive results are not listed. More than one record can exist for a structure, and the calls need not agree. Active and inactive are the calls of the source. Calls follow the shape of the dose curve; as a rule, active = well fitted inhibition curve with a large enough effect; inconclusive = small, poorly fitted or top-dose-only effect; inactive = no such curve, though single readings can be large or run the other way.
# Target: Cytochrome P450 2C19 (Homo sapiens) (UniProt P33261)
# Sequence (P33261 whole entry, looked up): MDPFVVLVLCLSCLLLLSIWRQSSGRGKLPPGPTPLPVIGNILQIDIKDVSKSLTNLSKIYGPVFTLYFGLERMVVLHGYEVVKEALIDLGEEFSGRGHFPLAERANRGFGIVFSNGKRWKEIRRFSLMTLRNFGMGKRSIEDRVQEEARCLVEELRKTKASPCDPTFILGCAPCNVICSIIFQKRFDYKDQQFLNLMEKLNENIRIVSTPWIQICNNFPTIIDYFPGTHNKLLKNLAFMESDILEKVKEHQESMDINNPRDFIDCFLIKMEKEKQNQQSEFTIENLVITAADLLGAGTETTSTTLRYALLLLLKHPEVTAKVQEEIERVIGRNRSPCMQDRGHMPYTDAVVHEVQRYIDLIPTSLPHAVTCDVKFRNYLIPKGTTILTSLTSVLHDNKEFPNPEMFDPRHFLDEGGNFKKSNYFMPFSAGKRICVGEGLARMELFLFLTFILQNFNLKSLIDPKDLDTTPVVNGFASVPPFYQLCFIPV
# Test: qHTS Assay for Inhibitors and Substrates of Cytochrome P450 2C19 (AID 899); also: nearly all actives have a fitted effect of over 60% in size
# Settings: recombinant CYP2C19, luciferin-H EGE luminescence; series mostly up to 11.4 µM; activity, negative = inhibition: at the top concentration
# Method in brief: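 In 50mM KPO4, the reaction held 5nM enzyme and KM-level (10uM) Luciferin-H EGE; it ran 60 min at 37C after NADPH regeneration and a 10 min compound preincubation. Luminescence values were scaled to 57uM ketoconazole as complete inhibition.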
# % is scaled to controls: 0 for no effect and ±100 for the full control effect; potency is read from the fitted curve at half-maximal effect.
SMILES,"activity, negative = inhibition",Potency
CC12C=C(/C=C/c3ccc(Br)cc3)C(C)(C1)C(c1ccc(Br)cc1)CC2=O (stereo unspecified),-39.3% (inactive),–
COC(=O)N(/C=C/c1ccc(OC)cc1)CCc1ccc(OC)c(OC)c1,–,3.98 µM (active)
CCCCCCC(=O)Cc1cc(OC)c(OC)cc1/C=C(/C(C)=O)C(=O)OC,–,2 µM (active)
CC(=O)OCC1OC(C#CCCCc2ccccc2)C=CC1OC(C)=O (stereo unspecified),-1.48% (inactive),–
COc1ccc(/C=C/N(CCc2ccc(OC)c(OC)c2)C(C)=O)cc1,–,0.794 µM (active)
COC(=O)NC(/C(C(=O)OC)=C(\C)NCc1ccccc1)c1ccc(F)cc1 (stereo unspecified),–,0.251 µM (active)
Cc1cc(C)cc(C#CC2C=CC(Oc3ccc(C4CCCC4)cc3)C(CO)O2)c1 (stereo unspecified),-28% (inactive),–
COC(=O)C1=C(C)N(Cc2ccccc2)C2=C(C(=O)c3ccccc3)C(c3ccccc3)[C@@](O)(C(=O)OC)C(=O)N2C1c1ccccc1 (stereo partly specified),–,inactive
C=CCOC(=O)/C=C/NC(=O)/C=C/C=C/CCCCCCCC(C)O (stereo unspecified),–,inactive
C=CCC1C=CC(Oc2ccc(OC)cc2)C(CO)O1 (stereo unspecified),-39.6% (inactive),–
COC(=O)C/C=C\[C@@H](C)[C@@H](/C=N\OC[C@@H]1O[C@H](c2ccccc2)C=C[C@@H]1Oc1ccc(OC)cc1)NS(=O)(=O)c1ccc(C)cc1,–,0.398 µM (active)
COc1ccc(/C=C/N(CCc2ccc(OC)c(OC)c2)C(=O)c2ccccn2)cc1,-27.5% (inactive),–
C=C(C)C(O)/C=C/c1ccc(Br)cc1 (stereo unspecified),–,0.02 µM (active)
COC(=O)C1=C(C)N(Cc2ccccc2)C2=C3C(=O)N(C)C(=O)C3[C@@](O)(C(=O)OC)C(=O)N2C1c1ccccc1 (stereo partly specified),–,inactive
COC(=O)C1=C(C)N(Cc2ccccc2)C2=C3C(=O)OCCC3[C@@](O)(C(=O)OC)C(=O)N2C1c1ccccc1 (stereo partly specified),12.6% (inactive),–
COC(=O)[C@@H]1CC[C@H](C)[C@@H](c2ccc(C)cc2)N1C(=O)c1ccc(/C=N\O[C@@H](C)c2cn([C@H](CO)Cc3ccccc3)nn2)cc1,–,3.98 µM (active)
CC1CCC2C(=O)OC(COc3ccc(C(C)(C)C)cc3)CN2C1c1ccc(Br)cc1 (stereo unspecified),–,251 nM (active) and inactive
C=COCC1CN2C(CCC(C)C2c2ccc(Br)cc2)C(=O)O1 (stereo unspecified),–,316 nM (active) and 79.4 nM (active)

SMILES,"activity, negative = inhibition",Potency
CC12C=C(/C=C/C=C/c3ccccc3)C(C)(C1)C(/C=C/c1ccccc1)CC2=O (stereo unspecified),–,1.58 µM (active)
Cc1ccc(S(=O)(=O)N[C@@H](CCc2ccccc2)CC(=O)C(C)(C)C)cc1,–,1.58 µM (active)
CCOC(=O)OCC1OC(C#Cc2ccccc2)C=CC1Oc1cccc(N(C)C)c1 (stereo unspecified),–,1.58 µM (active)
COc1ccc(O[C@H]2C=C[C@@H](c3ccccc3)O[C@H]2COC(=O)CC/C(C)=N/OCC[C@@H]2C=C[C@H](OC(C)=O)[C@H](COC(C)=O)O2)cc1,–,0.398 µM (active)
COc1ccc(OC2C=CC(c3ccccc3)OC2CO)c(C(C)(C)C)c1 (stereo unspecified),–,3.16 µM (active)
CC1CCC2C(=O)N3C(CCC(C)[C@@H]3c3cccc(N4CCOCC4)c3)C(=O)N2C1c1cccc(N2CCOCC2)c1 (stereo partly specified),21% (inactive),–
COc1ccc(OC2C=CC(C#Cc3ccc(F)cc3F)OC2CO)cc1 (stereo unspecified),–,0.398 µM (active)
CCOC(=O)OCC1OC(c2cc(C)cc(C)c2)C=CC1OC(=O)OCC (stereo unspecified),-20.5% (inactive),–
C/C(CCC(=O)OC[C@@H]1O[C@H](C#Cc2ccccc2)C=C[C@@H]1Oc1ccc(C)cc1)=N/O[C@@H](C)c1cn([C@H](CO)Cc2ccccc2)nn1,–,3.98 µM (active)
COc1ccc(OCC2CN3C(CCC(C)C3c3ccc(Br)cc3)C(=O)O2)cc1 (stereo unspecified),-41% (inactive),–
COc1ccc(/C=C/NC(=O)c2ccc(OC)cc2)cc1,-44.1% (inactive),–
CC#CC(C)C(OCOC)C(CC(C)Cc1cc(Br)cc(OCc2ccccc2)c1OC)OC (stereo unspecified),36.3% (inactive),–
COc1ccc(O[C@H]2C=C[C@@H](c3ccccc3)O[C@H]2COC(=O)CC/C(C)=N\OC[C@@H](O)[C@H]2O[C@H]3OC(C)(C)O[C@H]3[C@@H]2O)cc1,–,0.005 µM (active)
Cc1cc(C)cc(/C=C/C2OCC(O)C2Oc2ccc(C3CCCC3)cc2)c1 (stereo unspecified),-21.6% (inactive),–
COc1ccc(O[C@H]2C=C[C@@H](c3ccccc3)O[C@H]2CO/N=C2/c3cc(OC)ccc3O[C@@H](c3cccc(OC)c3)[C@H]2O)cc1,–,0.501 µM (active)
CCN1C(C)=C(C(=O)OC)C(c2ccccc2)N2C(=O)[C@](O)(C(=O)OC)C(c3ccccc3)C(C(=O)c3ccccc3)=C12 (stereo partly specified),20.1% (inactive),–
COC(=O)NC(CC(C)=O)c1ccc2c(c1)OCO2 (stereo unspecified),-36.2% (inactive),–
COC(=O)C1=C(C)N(Cc2ccccc2)C2=C3C(=O)CCCC3[C@@](O)(C(=O)OC)C(=O)N2C1c1ccccc1 (stereo partly specified),–,inactive
